For assay [1], the target named is T1, Inhibitor of nuclear factor kappa-B kinase subunit epsilon (Homo sapiens) (UniProt Q14164).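 Also: reported values are averaged percent inhibition figures against human IKKε.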
T1 sequence (whole entry): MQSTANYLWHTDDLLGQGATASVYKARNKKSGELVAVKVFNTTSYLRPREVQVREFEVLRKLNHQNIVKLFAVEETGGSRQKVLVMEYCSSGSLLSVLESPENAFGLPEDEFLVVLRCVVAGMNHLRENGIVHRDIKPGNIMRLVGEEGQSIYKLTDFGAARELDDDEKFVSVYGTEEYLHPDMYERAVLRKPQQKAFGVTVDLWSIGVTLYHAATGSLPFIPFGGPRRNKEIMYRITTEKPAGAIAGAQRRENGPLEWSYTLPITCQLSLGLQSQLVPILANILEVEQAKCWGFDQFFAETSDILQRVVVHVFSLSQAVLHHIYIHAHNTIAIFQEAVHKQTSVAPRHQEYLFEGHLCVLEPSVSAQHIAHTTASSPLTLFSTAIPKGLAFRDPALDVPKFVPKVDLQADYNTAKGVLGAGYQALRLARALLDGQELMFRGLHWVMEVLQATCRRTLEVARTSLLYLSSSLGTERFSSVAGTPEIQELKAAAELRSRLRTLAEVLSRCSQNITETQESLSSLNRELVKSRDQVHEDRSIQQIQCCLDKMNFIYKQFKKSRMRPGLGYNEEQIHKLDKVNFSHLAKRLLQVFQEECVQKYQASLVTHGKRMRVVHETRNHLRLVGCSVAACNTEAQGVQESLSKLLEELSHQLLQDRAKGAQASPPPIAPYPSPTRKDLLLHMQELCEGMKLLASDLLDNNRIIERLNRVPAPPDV
Particulars: at 1 µM.

Assay [2] deals with T2, Serine/threonine-protein kinase Nek1 (Homo sapiens) (UniProt Q96PY6).
T2 sequence (whole entry): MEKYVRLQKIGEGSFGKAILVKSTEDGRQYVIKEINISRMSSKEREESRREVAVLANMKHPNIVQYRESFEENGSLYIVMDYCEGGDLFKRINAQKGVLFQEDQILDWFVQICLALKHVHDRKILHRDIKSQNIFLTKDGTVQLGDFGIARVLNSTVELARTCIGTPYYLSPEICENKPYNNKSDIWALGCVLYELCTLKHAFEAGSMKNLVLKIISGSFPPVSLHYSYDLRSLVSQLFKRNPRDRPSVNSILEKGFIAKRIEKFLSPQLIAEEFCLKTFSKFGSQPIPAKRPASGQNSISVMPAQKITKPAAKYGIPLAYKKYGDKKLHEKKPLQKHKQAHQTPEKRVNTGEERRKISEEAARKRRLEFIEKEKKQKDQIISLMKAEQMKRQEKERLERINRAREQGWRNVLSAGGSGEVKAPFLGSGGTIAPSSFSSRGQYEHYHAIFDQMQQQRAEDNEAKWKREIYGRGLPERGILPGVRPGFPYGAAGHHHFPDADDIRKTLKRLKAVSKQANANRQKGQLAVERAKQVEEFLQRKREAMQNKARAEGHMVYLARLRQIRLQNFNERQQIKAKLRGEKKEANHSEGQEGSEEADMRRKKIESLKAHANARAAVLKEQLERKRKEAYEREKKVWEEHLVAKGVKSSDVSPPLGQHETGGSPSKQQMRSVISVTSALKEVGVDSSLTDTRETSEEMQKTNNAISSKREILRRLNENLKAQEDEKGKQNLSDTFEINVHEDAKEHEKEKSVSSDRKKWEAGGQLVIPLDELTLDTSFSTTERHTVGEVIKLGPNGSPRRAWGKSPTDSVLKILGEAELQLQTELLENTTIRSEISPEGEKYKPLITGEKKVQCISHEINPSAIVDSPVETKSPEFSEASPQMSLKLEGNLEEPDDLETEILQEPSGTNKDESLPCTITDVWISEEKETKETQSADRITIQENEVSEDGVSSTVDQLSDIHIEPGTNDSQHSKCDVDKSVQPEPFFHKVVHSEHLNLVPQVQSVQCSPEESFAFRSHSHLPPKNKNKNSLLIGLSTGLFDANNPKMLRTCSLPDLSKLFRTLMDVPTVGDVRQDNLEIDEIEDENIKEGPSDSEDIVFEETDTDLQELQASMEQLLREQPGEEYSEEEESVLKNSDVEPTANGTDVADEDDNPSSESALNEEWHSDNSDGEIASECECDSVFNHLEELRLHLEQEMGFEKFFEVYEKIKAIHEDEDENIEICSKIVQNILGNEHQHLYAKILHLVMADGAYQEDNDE
Particulars: at 0.1 µM.

Assay [3] has as its target T2, Serine/threonine-protein kinase Nek1 (Homo sapiens). Conditions: at 1 µM.
Assay [4] addresses T3, Serine/threonine-protein kinase Nek2 (Homo sapiens) (UniProt P51955).
T3 sequence (whole entry): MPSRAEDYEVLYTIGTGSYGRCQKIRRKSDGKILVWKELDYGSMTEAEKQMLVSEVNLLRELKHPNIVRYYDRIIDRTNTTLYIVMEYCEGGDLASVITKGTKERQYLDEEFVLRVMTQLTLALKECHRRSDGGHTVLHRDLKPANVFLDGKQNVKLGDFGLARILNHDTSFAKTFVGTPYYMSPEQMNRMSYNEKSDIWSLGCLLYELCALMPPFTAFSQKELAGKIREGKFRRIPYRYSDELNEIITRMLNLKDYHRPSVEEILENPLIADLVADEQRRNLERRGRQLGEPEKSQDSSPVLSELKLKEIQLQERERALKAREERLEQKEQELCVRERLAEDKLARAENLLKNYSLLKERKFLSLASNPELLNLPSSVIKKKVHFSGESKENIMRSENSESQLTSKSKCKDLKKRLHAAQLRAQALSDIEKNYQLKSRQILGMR
Conditions: at 0.1 µM.

The target in assay [5] is T3, Serine/threonine-protein kinase Nek2 (Homo sapiens). Conditions: at 1 µM.
Assay [6] deals with Serine/threonine-protein kinase Nek6 (Homo sapiens) (UniProt Q9HC98). Conditions: at 0.1 µM.
Assay [7] has the same target. Conditions: at 1 µM.
The target of assay [8] is Serine/threonine-protein kinase Nek7 (Homo sapiens) (UniProt Q8TDX7). Conditions: at 0.1 µM.
Assay [9] has the same target. Conditions: at 1 µM.
In assay [10] the target is T4, Serine/threonine-protein kinase Nek9 (Homo sapiens) (UniProt Q8TD19).
T4 sequence (whole entry): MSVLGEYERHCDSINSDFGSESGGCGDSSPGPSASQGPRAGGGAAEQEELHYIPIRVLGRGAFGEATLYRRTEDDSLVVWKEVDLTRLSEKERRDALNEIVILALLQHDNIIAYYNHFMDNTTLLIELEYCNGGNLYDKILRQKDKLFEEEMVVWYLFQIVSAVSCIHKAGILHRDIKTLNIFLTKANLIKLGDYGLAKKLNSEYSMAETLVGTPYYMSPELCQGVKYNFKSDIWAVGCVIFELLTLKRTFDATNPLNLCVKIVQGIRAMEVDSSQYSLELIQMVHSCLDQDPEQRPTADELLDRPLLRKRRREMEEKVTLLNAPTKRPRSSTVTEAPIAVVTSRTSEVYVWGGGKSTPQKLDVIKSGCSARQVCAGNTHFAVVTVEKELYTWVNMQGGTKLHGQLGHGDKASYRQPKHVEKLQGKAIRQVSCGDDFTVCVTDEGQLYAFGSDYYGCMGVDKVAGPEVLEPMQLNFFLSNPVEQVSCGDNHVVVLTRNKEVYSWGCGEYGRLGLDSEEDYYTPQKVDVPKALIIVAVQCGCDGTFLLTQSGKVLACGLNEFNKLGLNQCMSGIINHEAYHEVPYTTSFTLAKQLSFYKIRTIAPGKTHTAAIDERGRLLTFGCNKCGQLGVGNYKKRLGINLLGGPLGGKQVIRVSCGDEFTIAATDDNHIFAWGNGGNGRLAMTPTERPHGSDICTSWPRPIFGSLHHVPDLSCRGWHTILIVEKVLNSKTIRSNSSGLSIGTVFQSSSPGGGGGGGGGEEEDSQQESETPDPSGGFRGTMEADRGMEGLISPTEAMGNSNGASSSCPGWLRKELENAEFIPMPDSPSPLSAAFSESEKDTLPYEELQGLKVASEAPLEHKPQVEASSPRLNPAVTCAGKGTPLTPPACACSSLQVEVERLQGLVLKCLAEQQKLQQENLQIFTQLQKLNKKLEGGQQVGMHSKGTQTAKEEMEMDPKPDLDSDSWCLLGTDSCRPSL
Particulars: at 0.1 µM.

The target in assay [11] is T4, Serine/threonine-protein kinase Nek9 (Homo sapiens). Particulars: at 1 µM.
For assay [12], the target named is Serine/threonine-protein kinase PLK1 (Homo sapiens) (UniProt P53350). Particulars: at 0.1 µM.
Assay [13] shares this target. Conditions: at 1 µM.
Assay [14] addresses T5, Dual specificity protein kinase TTK (Homo sapiens) (UniProt P33981).
T5 sequence (whole entry): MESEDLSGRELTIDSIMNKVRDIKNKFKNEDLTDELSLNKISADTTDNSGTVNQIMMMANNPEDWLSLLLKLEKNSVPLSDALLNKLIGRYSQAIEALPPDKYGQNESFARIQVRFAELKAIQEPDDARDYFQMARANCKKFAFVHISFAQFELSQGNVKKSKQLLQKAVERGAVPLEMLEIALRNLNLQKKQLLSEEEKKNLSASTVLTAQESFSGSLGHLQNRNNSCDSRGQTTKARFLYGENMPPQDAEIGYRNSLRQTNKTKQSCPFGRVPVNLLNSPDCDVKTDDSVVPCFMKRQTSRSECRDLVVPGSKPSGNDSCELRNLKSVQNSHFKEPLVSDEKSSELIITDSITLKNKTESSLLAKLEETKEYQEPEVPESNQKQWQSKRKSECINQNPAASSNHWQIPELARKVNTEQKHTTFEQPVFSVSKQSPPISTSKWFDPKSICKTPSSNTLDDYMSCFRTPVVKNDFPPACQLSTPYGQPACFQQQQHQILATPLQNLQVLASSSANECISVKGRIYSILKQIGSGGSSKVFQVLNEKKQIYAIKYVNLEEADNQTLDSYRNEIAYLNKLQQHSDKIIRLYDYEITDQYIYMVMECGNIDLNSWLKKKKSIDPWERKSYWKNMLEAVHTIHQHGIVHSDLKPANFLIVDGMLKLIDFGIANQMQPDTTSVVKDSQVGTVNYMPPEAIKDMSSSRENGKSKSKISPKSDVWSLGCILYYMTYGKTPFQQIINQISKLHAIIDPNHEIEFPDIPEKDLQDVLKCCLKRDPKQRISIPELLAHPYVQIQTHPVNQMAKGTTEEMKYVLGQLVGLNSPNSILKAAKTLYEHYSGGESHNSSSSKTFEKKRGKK
Conditions: at 0.1 µM.

The test system of assay [15] is T6, Receptor-type tyrosine-protein kinase FLT3 (Homo sapiens), P36888 [D835Y].
T6 sequence (whole entry): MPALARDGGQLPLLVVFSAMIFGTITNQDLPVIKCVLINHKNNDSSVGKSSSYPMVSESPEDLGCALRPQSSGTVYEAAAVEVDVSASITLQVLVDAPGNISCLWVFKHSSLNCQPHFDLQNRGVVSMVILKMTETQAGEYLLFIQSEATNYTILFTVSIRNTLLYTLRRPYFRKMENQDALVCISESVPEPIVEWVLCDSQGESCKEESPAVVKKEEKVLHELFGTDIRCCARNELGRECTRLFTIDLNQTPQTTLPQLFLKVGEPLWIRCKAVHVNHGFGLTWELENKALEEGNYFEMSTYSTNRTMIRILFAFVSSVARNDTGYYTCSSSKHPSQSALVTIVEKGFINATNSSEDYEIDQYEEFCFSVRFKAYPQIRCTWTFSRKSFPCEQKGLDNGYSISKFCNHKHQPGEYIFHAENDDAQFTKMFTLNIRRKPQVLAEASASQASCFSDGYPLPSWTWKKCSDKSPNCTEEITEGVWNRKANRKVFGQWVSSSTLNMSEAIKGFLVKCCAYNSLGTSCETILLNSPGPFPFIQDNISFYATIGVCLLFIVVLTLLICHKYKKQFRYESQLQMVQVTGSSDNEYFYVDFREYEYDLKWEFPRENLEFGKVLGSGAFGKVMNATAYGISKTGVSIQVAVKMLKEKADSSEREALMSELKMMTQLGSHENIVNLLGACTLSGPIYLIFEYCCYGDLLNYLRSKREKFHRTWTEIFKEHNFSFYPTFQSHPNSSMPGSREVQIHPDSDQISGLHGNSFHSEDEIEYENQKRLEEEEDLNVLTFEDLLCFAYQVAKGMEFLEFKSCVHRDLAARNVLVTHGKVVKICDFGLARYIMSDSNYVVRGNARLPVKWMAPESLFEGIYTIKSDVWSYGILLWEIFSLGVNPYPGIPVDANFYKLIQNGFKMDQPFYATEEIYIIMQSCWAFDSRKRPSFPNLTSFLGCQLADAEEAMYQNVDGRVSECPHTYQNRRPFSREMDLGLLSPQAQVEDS
Particulars: at 1 µM.

The target in assay [16] is Vascular endothelial growth factor receptor 3 (Homo sapiens) (UniProt P35916). Particulars: at 0.1 µM.
For assay [17] the target is unchanged. Conditions: at 1 µM.
For assay [18], the target named is Macrophage colony-stimulating factor 1 receptor (Homo sapiens) (UniProt P07333). Conditions: at 0.1 µM.
Assay [19] shares this target. Conditions: at 1 µM.
Assay [20] concerns the target Tyrosine-protein kinase Fyn (Homo sapiens) (UniProt P06241). Conditions: at 0.1 µM.

Chain of Serine/threonine-protein kinase Nek6 (Homo sapiens) (Q9HC98 whole entry): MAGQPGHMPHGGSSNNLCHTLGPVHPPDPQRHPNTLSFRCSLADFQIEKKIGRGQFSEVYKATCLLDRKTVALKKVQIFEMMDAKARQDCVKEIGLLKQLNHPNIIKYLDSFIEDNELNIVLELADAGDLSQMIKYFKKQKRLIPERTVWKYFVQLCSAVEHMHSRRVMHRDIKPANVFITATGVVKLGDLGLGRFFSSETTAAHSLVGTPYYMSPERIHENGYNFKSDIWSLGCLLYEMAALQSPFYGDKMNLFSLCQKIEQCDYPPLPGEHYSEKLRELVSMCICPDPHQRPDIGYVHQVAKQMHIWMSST
Chain of Vascular endothelial growth factor receptor 3 (Homo sapiens) (P35916 whole entry): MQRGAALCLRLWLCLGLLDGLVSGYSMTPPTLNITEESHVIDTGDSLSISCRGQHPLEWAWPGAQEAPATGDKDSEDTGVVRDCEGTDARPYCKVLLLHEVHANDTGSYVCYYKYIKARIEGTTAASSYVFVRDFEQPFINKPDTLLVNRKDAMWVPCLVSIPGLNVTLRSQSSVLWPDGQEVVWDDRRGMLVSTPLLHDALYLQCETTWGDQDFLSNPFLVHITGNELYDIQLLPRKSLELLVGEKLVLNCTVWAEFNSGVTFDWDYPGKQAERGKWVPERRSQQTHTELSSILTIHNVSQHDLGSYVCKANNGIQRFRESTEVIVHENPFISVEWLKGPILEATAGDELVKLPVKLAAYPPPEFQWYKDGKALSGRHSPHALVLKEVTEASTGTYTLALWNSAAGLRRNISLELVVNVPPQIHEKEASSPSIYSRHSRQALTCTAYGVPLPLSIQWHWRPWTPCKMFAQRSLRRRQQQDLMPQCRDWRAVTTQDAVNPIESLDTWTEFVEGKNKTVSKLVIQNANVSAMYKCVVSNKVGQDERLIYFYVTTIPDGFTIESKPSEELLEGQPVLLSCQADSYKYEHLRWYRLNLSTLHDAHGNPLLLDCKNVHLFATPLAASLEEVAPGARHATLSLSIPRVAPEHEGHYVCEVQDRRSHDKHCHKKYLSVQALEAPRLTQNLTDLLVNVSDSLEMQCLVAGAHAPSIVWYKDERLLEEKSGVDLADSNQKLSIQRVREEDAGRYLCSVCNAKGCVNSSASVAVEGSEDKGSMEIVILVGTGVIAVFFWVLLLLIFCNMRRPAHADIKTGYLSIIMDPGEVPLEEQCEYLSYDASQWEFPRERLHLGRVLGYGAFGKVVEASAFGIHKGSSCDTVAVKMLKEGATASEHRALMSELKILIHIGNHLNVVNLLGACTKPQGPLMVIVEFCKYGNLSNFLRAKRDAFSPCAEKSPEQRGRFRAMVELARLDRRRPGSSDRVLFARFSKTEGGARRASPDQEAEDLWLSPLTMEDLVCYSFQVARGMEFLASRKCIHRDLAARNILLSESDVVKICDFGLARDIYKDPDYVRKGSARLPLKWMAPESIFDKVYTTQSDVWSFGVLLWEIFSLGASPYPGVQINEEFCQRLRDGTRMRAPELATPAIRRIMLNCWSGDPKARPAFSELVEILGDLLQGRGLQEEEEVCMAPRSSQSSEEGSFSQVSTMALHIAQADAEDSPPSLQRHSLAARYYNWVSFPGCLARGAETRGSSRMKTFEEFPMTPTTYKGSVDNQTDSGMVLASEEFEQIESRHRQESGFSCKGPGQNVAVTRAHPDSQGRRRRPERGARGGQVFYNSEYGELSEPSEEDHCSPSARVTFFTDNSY
Chain of Serine/threonine-protein kinase PLK1 (Homo sapiens) (P53350 whole entry): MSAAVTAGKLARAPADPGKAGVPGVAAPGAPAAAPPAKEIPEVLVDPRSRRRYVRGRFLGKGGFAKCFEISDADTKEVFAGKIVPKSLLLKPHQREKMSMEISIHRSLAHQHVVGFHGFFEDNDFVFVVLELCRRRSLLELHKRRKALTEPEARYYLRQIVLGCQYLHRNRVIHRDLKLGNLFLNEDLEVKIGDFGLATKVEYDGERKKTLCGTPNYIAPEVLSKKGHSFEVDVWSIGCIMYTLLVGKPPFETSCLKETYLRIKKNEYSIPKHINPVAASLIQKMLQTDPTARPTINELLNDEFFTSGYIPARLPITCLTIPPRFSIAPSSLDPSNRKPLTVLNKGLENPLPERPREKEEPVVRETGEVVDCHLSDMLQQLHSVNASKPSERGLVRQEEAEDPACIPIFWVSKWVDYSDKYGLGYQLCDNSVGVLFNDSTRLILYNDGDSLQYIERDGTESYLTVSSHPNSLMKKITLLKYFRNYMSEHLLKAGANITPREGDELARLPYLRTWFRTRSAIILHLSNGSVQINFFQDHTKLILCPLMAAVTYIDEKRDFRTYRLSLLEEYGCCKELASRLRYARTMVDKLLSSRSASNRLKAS
Chain of Serine/threonine-protein kinase Nek7 (Homo sapiens) (Q8TDX7 whole entry, looked up): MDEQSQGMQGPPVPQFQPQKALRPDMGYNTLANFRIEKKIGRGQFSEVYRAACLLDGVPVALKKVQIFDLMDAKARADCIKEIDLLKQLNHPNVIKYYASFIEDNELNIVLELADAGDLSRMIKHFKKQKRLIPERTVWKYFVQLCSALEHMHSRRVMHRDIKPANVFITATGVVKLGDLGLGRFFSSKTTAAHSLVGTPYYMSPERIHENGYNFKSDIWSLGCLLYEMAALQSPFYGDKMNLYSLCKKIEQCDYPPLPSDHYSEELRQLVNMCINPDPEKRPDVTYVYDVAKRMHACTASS
Chain of Macrophage colony-stimulating factor 1 receptor (Homo sapiens) (P07333 whole entry): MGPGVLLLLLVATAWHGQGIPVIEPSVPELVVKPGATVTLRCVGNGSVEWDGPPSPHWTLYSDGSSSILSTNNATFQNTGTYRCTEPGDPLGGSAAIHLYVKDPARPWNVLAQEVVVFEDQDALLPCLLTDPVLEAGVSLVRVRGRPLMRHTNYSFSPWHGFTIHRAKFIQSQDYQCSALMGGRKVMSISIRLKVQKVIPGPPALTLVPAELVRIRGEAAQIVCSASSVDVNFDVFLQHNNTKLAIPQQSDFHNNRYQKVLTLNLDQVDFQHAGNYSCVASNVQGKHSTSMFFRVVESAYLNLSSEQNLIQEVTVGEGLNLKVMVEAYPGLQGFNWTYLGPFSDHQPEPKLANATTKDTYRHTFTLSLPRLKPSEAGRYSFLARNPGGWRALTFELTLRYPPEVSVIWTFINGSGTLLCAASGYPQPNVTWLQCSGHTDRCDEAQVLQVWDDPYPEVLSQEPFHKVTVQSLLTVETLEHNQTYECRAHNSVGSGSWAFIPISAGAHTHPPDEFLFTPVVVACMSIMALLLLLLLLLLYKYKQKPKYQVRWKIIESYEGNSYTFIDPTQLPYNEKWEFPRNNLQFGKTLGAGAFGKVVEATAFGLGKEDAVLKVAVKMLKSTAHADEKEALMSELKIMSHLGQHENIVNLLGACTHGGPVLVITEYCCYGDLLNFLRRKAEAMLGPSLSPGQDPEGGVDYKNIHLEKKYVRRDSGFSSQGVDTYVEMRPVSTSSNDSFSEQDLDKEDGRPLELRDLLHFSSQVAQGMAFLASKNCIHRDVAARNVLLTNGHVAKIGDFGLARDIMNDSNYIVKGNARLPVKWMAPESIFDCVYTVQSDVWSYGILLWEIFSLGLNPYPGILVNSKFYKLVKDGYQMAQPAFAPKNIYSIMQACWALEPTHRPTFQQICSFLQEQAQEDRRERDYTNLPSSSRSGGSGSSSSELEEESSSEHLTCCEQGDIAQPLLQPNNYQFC
Chain of Tyrosine-protein kinase Fyn (Homo sapiens) (P06241 2-537 limits assumed): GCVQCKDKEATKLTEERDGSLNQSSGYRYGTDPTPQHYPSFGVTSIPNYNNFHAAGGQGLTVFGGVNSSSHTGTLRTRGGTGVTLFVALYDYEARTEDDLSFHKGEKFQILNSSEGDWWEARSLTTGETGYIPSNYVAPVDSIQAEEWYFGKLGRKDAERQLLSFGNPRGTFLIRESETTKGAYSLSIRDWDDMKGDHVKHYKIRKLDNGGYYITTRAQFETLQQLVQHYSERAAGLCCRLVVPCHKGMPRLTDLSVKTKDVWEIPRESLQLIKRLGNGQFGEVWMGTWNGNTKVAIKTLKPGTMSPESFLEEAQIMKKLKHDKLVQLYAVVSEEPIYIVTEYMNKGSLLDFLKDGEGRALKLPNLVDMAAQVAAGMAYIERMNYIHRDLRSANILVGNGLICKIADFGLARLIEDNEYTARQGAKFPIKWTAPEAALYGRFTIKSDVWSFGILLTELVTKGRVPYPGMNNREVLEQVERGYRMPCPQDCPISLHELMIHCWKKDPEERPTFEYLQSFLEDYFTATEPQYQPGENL

As usually defined, the inhibition is the change of the read-out against control, counted positive when it falls. `N#Cc1ccc2c(-c3ccnc(NC4CC4)n3)c(-c3ccc(F)cc3)nn2c1`: the inhibition worked out at 3.7% in assay [1]; 0.87% in [2]; 2.03% in assay [3]; 2.22% in assay [4]; 1.83% in assay [5]; 1.63% in assay [6]. In addition, the inhibition in [7] came to 1.52%; in [8] it was 1.73%; in assay [9], 2.38%; in [10], 3.27%; in assay [11] it was 4.02%; in assay [12], 2.66%. Also, the inhibition in assay [13] is 0.98%; in assay [14] it was 2.64%; in assay [15] it was 4.7%; in [16], -1.37%; in assay [17], 4.18%; in assay [18], -2.75%. Also, the inhibition is 4.65% in assay [19] and -0.41% in assay [20].

Take `OCCCNc1nccc(-c2c(-c3ccc(F)cc3)nn3cc(C(F)(F)F)ccc23)n1`: the inhibition in assay [1] was 0.15%; in [2], -0.37%; in [3], 0.3%; in assay [4], 2.83%; in assay [5], 2.24%; in [6], 4.06%. Also, the inhibition in assay [7] was -0.92%; in assay [8], 2.99%; in assay [9] it was -4.27%; in assay [10], 7.44%; in assay [11], 0.58%; in [12], 3.57%. In addition, the inhibition is 1.96% in assay [13]; 3.55% in assay [14]; 1.7% in assay [15]; -2.7% in assay [16]; 2.54% in [17]; 1.88% in assay [18]. Further, the values for the inhibition in [19] and in assay [20] were 6.34% and 0.07%, respectively.

The values above are taken from ChEMBL document CHEMBL1961873, “Compounds: GSK PKIS; Assays: Nanosyn kinase panel” (2012).
